Results reported in PubChem BioAssay AID1476 (National Center for Advancing Translational Sciences (NCATS), 2009).
Screen size: about 200,000 compounds; about 4,500 (2.2%) were called active. Roughly 12% stayed inconclusive and do not appear here. Shown is part of a subset that was picked to be rich in actives. A number with no mark means an inactive call. The call rests on the fitted dose curve; in most records, active means well fitted inhibition curve with a large enough effect; inconclusive means small, poorly fitted or top-dose-only effect, or effect the other way; inactive means flat fitted curve, though single readings scatter.

The molecules below were run against Cruzipain (Trypanosoma cruzi) (UniProt P25779) (assay: qHTS Assay for Promiscuous and Specific Inhibitors of Cruzain (without detergent)). Conditions: purified cruzain, Z-FR-AMC fluorescence, no detergent.
Sequence of Cruzipain (Trypanosoma cruzi) (P25779 123-467 limits assumed): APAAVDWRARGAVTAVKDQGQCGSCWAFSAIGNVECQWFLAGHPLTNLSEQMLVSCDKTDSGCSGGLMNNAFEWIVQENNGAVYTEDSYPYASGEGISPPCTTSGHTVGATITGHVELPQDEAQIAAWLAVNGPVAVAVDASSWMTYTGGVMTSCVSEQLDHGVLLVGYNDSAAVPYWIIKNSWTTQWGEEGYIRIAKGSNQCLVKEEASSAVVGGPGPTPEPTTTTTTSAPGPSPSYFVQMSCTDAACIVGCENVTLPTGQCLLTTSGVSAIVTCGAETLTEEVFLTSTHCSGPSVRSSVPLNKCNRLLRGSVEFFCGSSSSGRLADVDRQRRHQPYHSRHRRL
Procedure, shortened: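 Purified cruzain at 1.5 nM, pre-incubated 15 min with compound at room temperature in 100 mM sodium acetate pH 5.5, 5 mM DTT, 0.00005% Triton X-100. Reaction started with 2 uM Z-FR-AMC; AMC fluorescence increase over 60 s gives rate.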
Further: nearly all actives have a fitted effect of over 40% in size.
Potency means the concentration at half of the fitted maximal effect.
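Wherever max response, negative = inhibition is given: plate controls were enzyme without inhibitor for no effect and buffer without enzyme for full effect.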

SMILES	max response, negative = inhibition	Potency
COc1ccc(CCNC(=O)CCCCn2c(=O)c3ccccc3n(Cc3ccccc3C)c2=O)cc1OC	-7.48%	
COc1cc(C2CC(=O)N3CN(Cc4ccccc4)CSC3=C2C#N)ccc1OCc1ccccc1 (centres undefined)		15.8 µM (active)
c1ccc(CSc2nnc(-c3ccco3)n2Cc2ccccc2)cc1	-8.71%	
COc1ccc(C(=O)Cc2cnn(-c3ccccc3)c2)c(O)c1	4.15%	
CCN(C(=O)CSc1nnc(C)n2c1cc1occc12)c1ccccc1	-4.51%	
COc1cc(OC)c(N(C)C(=O)c2cc3c(=O)oc4ccccc4c3s2)cc1Cl	6.95%	
CCCCN(CC)CCCNC(=O)c1nn(C)c2c1CS(=O)(=O)c1ccccc1-2	5.31%	
CCOc1cccc2sc(N3CCN(C(=O)C4CC4)CC3)nc12	4.68%	
c1ccc(COc2nsnc2N2CCOCC2)cc1	-3.44%	
Cc1cn(C)c(CC(=O)NCc2ccccc2)c1C(=O)O	-3.27%	
Cc1c(C2=CCN(S(=O)(=O)c3ccc(Cl)cc3)CC2)c2ccccc2n1C		31.6 µM (active)
Cc1ccc(Cn2c(C)c3cnn(CC(=O)NCc4ccccc4)c(=O)c3c2C)cc1	-6.45%	
O=C(CCn1c(=S)[nH]c2ccccc2c1=O)NCCCN1CCCC1=O	7.76%	
Cc1ccc2nc(/C(C#N)=C/c3ccccc3F)[nH]c2c1	-17.7%	
O=C(Nc1nc2c(s1)CCCC2)c1ccccc1F	-4.21%	
CCc1ccccc1NC(=O)CSc1nnc(-c2ccccc2)c(-c2ccccc2)n1	-0.884%	
CCOC(=O)CSc1nnc(NC(=O)c2cccc(S(=O)(=O)N3CCCCC3)c2)s1		20 µM (active)
Cc1nnc(NC(=O)CSc2nc3c([nH]c4ccccc43)c(=O)n2-c2cccc(Cl)c2)s1	2.35%	
Cc1ccc(N/C=C/C(=O)c2ccccc2)cc1C	-22.6%	
COc1ccccc1-c1nnc(C2CCN(C(=O)c3ccc(Cl)cc3)CC2)o1	-7.8%	
Cc1ccc(Cl)cc1NC(=O)CSc1nccn1C	1.47%	
COc1ccc(NC(=O)CSc2nccn2Cc2ccc3c(c2)OCO3)cc1	-5.6%	

SMILES	max response, negative = inhibition	Potency
CCc1cccc(C)c1NS(=O)(=O)c1c(C)nc2sccn2c1=O	1.11%	
COc1cccc2cc(-c3nc(Cl)c4c5c(sc4n3)CC(C)CC5)c(=O)oc12 (centres undefined)	-8.92%	
Cc1ccccc1OCC(=O)NCC(=O)OCC(=O)c1ccc2ccccc2c1		10 µM (active)
O=C(COc1ccc2ccccc2c1)N1CCN(C(=O)c2cccs2)CC1	12.1%	
CC(Sc1nc2ccccc2c(=O)n1Cc1ccco1)C(=O)c1ccccc1 (centres undefined)	-8.72%	
CCOc1ccccc1NC(=O)C1CCCN(S(=O)(=O)c2cn(C)cn2)C1 (centres undefined)	-18.2%	
O=S(=O)(NCC(c1ccccc1)N1CCc2ccccc21)c1ccccc1 (centres undefined)	4.54%	
COC(=O)Cc1ccc(NC(=S)NCc2ccc(Cl)cc2)cc1	-2.73%	
O=C(Nc1cccc2ncccc12)c1ccc(-c2ccc(Cl)cc2Cl)o1	-11.1%	
CCOC(=O)c1cc2c(=O)n3ccccc3nc2n(CCCOC)c1=NC(=O)C(C)Oc1ccccc1 (centres undefined)	-4.02%	
CC(C(=O)Nc1ccc(Cl)cc1Cl)N1CC=C(c2ccccc2)CC1 (centres undefined)	3.73%	
CC(C)(C)C1C/C(=C/c2ccco2)C(=O)/C(=C/c2ccco2)C1 (centres undefined)	22.8%	
CCOC(=O)C1=C(C)Nc2sc(C(=O)c3ccc(Br)cc3)c(N)c2C1c1ccc(C(=O)OC)cc1 (centres undefined)		10 µM (active)
CCc1ccc(NC(=O)CN2C(=O)C(c3ccccc3)=NC23CCCCCC3)cc1	-25.9%	
O=C(Nc1ccccc1)c1ccc2c(c1)OCO2	1.37%	
O=C1OCCN1C(=O)[C@H]1[C@H](c2ccc(F)cc2)C(c2ccccc2)=NN1c1ccc(Br)cc1		22.4 µM (active)
CCC(=O)N1CCc2cc(S(=O)(=O)NCCC(=O)Nc3cccc(C)c3C)ccc21	-1.54%	
CC(=O)Nc1cccc(NC(=O)c2c(-c3ccccc3)noc2C)c1	2.43%	
COc1ccccc1N1CCN(C(=O)c2cc(-c3ccc(Cl)c(Cl)c3)on2)CC1		25.1 µM (active)
N#C/C(=C(/O)Cc1cccc2ccccc12)c1nc2ccccc2s1		12.6 µM (active)
CCOC(=O)c1cn(CC(=O)Nc2ccc(C(C)C)cc2)nn1	3.14%	
CCOc1cc(/C=C2/N=C(c3ccc(C(C)(C)C)cc3)OC2=O)cc(Cl)c1OS(C)(=O)=O	1.67%	
